Here are results for eight molecules from PubChem BioAssay (NCI).

Common to all, as to experiment: NCI-60 one-dose screen, 48 h (100 = growth as untreated, 0 = no growth, -100 = all killed)
Holding throughout (conditions): 10 µM

The subject of test [1] is NCI-H23 lung.
For test [2], the system named is NCI-H226 lung.
Test [3] deals with NCI-H322M lung.
For test [4], the system named is HOP-62 NSCLC.
In test [5] the test system is NCI-H460 lung.
Test [6] relates to HOP-92 NSCLC.
For test [7], the system named is NCI-H522 lung.
The test system of test [8] is A549/ATCC NSCLC.
The test system of test [9] is 786-0 renal.
The test system of test [10] is COLO 205 colon.
Test [11] relates to DU-145 prostate.
Test [12] concerns MALME-3M melanoma.
For test [13], the system named is MDA-MB-231 breast.
Test [14] deals with RXF 393 renal.
Test [15] relates to SF-268 CNS.
Test [16] has as its system SF-295 CNS.
In test [17] the test system is SF-539 CNS.
For test [18], the system named is UACC-257 melanoma.
In test [19] the test system is M14 melanoma.
For test [20], the system named is K-562 leukemia.

This is part of a sample that, as a whole, favours compounds with a hit. Of some 83,000 tested, about 20% had one in any assay.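 Each cell line was grown in a 96-well plate and treated with one concentration of compound for 48 hours. Values below 10 were considered active.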 A number with no mark means an inactive call. The source made the active and inactive calls.

Take `CC[C@@]1(O)C(=O)OCc2c1cc1n(c2=O)Cc2c-1nc1cc(F)c(C)c3c1c2[C@@H](N)CC3`: the growth in [1] was -57.4% (active); in test [2] it was -54.1% (active); in test [3] it was 0.642% (active); in test [4] it was -31.7% (active); in [5], -4.63% (active); in test [6], 15.1%. For the same molecule, the growth is -53.9% (active) in test [7]; -57.9% (active) in test [8]; 5.22% (active) in test [9]; -81.6% (active) in test [10]; 6.82% (active) in test [11]; -55.8% (active) in [12]. The growth in [13] was 10.8%; in test [14], -77.2% (active); in test [15] it was 6.53% (active); in [16], -0.789% (active); in [17], -74.9% (active); in test [18] it was -59.6% (active). Moreover, the growth in test [19] is -20.8% (active).

Consider `N[C@@H](CSSC[C@H](N)C(=O)Nc1ccc(OCC2CCCC2)cc1)C(=O)Nc1ccc(OCC2CCCC2)cc1`, for which the growth in [1] was -92.9% (active); in test [2] it was -72.5% (active); in [3] it was -99.5% (active); in test [4] it was -90.7% (active); in test [5], -77.1% (active); in test [6] it was -72.8% (active). The growth in test [7] is -93.2% (active); in [8], -90.7% (active); in [9], -59.9% (active); in [10] it was -92.5% (active); in test [11], -88.4% (active); in test [12] it was -63.7% (active). The growth was -97.4% (active) in test [13]; -94.1% (active) in test [14]; -73.1% (active) in test [15]; -90.4% (active) in test [16]; -99.7% (active) in test [17]; -96.1% (active) in [18]. The growth in test [19] was -74.5% (active).

Consider `CN1CCN(c2ccc(Nc3nc(NCCNC(=O)c4ccc(C(F)(F)F)cc4)c4sccc4n3)cc2)CC1`, for which the growth was 49.3% in test [1]; 72.3% in [2]; 28.3% in test [3]; 19.4% in [4]; 16.7% in test [5]; -15.3% (active) in test [6]. Also, the growth is 24.6% in [7]; 28.1% in [8]; -56.6% (active) in [9]; -87.6% (active) in test [10]; 45.7% in [11]; -100% (active) in [12]. Further, the growth in test [13] is -36.1% (active); in [14], -82.2% (active); in test [15], 21.8%; in test [16], -62.7% (active); in [17], -99.7% (active); in test [18], -93.4% (active). Moreover, the growth in test [19] is -54.4% (active).

In the case of `O=C1NC(=NC23CC4CC(CC(C4)C2)C3)N/C1=C\c1ccc2ncsc2c1`, the growth in [1] was -10.3% (active); in test [2] it was -4% (active); in [3], 4.94% (active); in test [4] it was 9.31% (active); in [5], 7.74% (active); in [6], 5.85% (active). Moreover, the growth in test [7] is -7.87% (active); in [8], 16.5%; in test [9], 16.1%; in test [11], 6.29% (active); in [20], 10.5%; in test [12], 2.66% (active). The growth was -8.83% (active) in [13]; -63.6% (active) in [14]; -11.5% (active) in [15]; 13% in test [16]; -23.9% (active) in [17]; 26.7% in test [18]. The growth in test [19] is 42%.

As for `O=C(COc1ccc(NC(=O)Nc2ccc(Cl)cc2)cc1)N=Nc1c(O)[nH]c2ccc([N+](=O)[O-])cc12`, the growth in test [1] was 21.4%; in test [2], 22.4%; in [3], 53.3%; in [4], 35.7%; in test [5], 17.5%; in test [6], -36.2% (active). The growth in test [7] is 8.06% (active); in [8], 105%; in test [9] it was 53.6%; in test [10], 23%; in [11], 60.3%; in [12] it was 12.1%. In addition, the growth in test [13] was -44.7% (active); in [14], 73.1%; in [15], 19.5%; in test [16] it was 87.3%; in test [17] it was 16.5%; in test [18] it was 74.9%. Moreover, the growth in test [19] is 21.2%.

In the case of `COc1ccc(C(C)=C(c2ccc(OCCCN(C)C)cc2)c2ccc(OCCCN(C)C)cc2)cc1`, the growth is -95.6% (active) in [1]; -82.2% (active) in test [2]; -97.1% (active) in [3]; -92.2% (active) in test [4]; -44.2% (active) in test [5]; -74.5% (active) in test [6]. Also, the growth in test [7] was -92.7% (active); in [8], -92.5% (active); in test [9], -82.6% (active); in [10], -90.2% (active); in [11], -96.4% (active); in test [12], -97% (active). The growth in test [13] was -97.4% (active); in [14], -94.6% (active); in test [15], -73.7% (active); in test [16] it was -85.2% (active); in test [17] it was -99.5% (active); in test [18], -96.1% (active). Also, the growth in [19] is -79.8% (active).

Take `CC(=O)c1cc(C(=O)N2c3ccccc3Sc3ccccc32)n2ccc(C)cc12`: the growth in test [1] is 42%; in [2], 40.2%; in [3], 72.2%; in test [4], 58.6%; in test [5] it was 12.3%; in test [6], 38.1%. The growth in [8] is 56.9%; in test [9], 44.5%; in test [10], 67.7%; in [11], 56.6%; in test [20] it was 18.7%; in test [12], 53.9%. The growth is 46.4% in test [13]; 49.4% in [15]; 36.5% in test [16]; 32.7% in [17]; 31.6% in [18]; 36.1% in test [19].

On to `Cc1ccn2c(C(=O)c3ccccc3)cc(-c3cc(-c4ccc(N(C)C)cc4)c(C#N)c(N)n3)c2c1`, for which the growth in test [1] was 46.1%; in test [2] it was 16.7%; in test [3] it was 75.1%; in test [4], 53.1%; in test [5] it was 56%; in [6] it was 23.6%. In addition, the growth is 45.9% in test [8]; 21% in test [9]; 66.2% in [10]; 56.4% in [11]; 70.9% in [20]; 63.6% in test [12]. Also, the growth in [13] is 25.7%; in test [15] it was 61.2%; in test [16], 69.3%; in test [17], -62.1% (active); in [18] it was 85.7%.
